Assay [1] has as its system Tyrosine-protein kinase ABL1 (Homo sapiens), P00519 [T315I]. The following applies: at 1 µM.
Assay [2] has as its system Tyrosine-protein kinase ABL1 (Homo sapiens), P00519 [Y253F]. The following applies: at 0.1 µM.
The test system is the same in assay [3]. Conditions: at 1 µM.
The target of assay [4] is Tyrosine-protein kinase ABL1 (Homo sapiens) (UniProt P00519). The following applies: at 0.1 µM.
Assay [5] has the same target. The following applies: at 1 µM.
Assay [6] concerns the target ALK tyrosine kinase receptor (Homo sapiens) (UniProt Q9UM73). Conditions: at 0.1 µM.
For assay [7] the target is unchanged. Conditions: at 1 µM.
Assay [8] has as its target Tyrosine-protein kinase ABL2 (Homo sapiens) (UniProt P42684). Conditions: at 0.1 µM.
The target is the same in assay [9]. The following applies: at 1 µM.
Assay [10] concerns the target Tyrosine-protein kinase receptor UFO (Homo sapiens) (UniProt P30530). Conditions: at 1 µM.
Assay [11] deals with Tyrosine-protein kinase Blk (Homo sapiens) (UniProt P51451). Conditions: at 0.1 µM.
Sequence of Tyrosine-protein kinase Blk (Homo sapiens) (P51451 2-505 limits assumed): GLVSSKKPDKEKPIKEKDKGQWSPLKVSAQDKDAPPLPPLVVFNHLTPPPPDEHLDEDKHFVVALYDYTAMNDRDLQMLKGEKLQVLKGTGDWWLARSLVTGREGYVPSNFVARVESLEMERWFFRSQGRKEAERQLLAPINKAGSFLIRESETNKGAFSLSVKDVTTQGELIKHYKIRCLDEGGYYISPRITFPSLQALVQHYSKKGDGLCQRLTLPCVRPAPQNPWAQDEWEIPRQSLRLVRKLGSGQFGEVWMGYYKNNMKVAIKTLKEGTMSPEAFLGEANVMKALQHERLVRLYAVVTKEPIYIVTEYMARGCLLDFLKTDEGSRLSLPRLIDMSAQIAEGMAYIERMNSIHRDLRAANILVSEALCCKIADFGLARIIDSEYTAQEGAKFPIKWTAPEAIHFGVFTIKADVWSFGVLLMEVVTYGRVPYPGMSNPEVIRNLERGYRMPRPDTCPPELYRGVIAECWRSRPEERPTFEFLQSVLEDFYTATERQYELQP
Assay [12] shares this target. Conditions: at 1 µM.
For assay [13], the target named is T1, Cytoplasmic tyrosine-protein kinase BMX (Homo sapiens) (UniProt P51813).
T1 sequence (whole entry): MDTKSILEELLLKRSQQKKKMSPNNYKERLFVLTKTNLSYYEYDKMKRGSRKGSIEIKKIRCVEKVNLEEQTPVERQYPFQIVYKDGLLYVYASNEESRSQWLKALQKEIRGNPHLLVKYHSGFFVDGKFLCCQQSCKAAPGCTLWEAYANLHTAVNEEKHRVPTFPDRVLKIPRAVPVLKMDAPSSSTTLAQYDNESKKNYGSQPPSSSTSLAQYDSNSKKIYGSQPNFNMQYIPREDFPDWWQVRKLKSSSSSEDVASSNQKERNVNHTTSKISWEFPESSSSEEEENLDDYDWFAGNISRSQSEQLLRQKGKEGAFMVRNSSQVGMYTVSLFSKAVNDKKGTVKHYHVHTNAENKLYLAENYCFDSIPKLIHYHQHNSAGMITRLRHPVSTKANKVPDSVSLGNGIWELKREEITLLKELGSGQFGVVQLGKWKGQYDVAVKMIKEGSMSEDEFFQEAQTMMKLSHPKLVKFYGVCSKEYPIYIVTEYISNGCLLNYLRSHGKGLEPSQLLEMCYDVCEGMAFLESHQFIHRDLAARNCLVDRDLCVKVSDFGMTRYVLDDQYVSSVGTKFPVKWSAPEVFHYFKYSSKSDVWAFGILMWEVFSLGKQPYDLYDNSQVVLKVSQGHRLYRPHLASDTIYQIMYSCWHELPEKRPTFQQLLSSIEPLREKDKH
The following applies: at 0.1 µM.

The target in assay [14] is T1, Cytoplasmic tyrosine-protein kinase BMX (Homo sapiens). Conditions: at 1 µM.
Assay [15] concerns the target Protein-tyrosine kinase 6 (Homo sapiens) (UniProt Q13882). The following applies: at 0.1 µM.
The target is the same in assay [16]. The following applies: at 1 µM.
The target of assay [17] is Tyrosine-protein kinase BTK (Homo sapiens) (UniProt Q06187). The following applies: at 0.1 µM.
Sequence of Tyrosine-protein kinase BTK (Homo sapiens) (Q06187 whole entry): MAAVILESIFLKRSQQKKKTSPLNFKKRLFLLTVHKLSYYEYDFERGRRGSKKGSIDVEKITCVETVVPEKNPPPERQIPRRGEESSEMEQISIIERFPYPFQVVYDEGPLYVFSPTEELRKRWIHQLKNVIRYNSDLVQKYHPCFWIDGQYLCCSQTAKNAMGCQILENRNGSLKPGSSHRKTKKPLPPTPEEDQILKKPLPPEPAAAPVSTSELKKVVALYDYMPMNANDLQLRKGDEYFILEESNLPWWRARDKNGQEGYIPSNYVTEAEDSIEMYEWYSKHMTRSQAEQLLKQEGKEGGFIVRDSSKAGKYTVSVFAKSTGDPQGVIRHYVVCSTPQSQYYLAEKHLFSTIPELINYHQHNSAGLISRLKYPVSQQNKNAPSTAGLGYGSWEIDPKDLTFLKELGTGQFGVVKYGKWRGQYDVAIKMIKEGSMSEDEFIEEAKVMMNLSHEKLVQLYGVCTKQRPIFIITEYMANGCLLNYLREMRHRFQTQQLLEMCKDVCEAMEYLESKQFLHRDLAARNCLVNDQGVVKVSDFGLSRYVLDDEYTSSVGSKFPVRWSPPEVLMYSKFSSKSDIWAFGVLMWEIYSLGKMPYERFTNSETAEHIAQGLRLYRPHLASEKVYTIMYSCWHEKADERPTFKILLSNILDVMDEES
Assay [18] shares this target. Conditions: at 1 µM.
Assay [19] deals with Tyrosine-protein kinase CSK (Homo sapiens) (UniProt P41240). The following applies: at 0.1 µM.
Sequence of Tyrosine-protein kinase CSK (Homo sapiens) (P41240 2-450 limits assumed): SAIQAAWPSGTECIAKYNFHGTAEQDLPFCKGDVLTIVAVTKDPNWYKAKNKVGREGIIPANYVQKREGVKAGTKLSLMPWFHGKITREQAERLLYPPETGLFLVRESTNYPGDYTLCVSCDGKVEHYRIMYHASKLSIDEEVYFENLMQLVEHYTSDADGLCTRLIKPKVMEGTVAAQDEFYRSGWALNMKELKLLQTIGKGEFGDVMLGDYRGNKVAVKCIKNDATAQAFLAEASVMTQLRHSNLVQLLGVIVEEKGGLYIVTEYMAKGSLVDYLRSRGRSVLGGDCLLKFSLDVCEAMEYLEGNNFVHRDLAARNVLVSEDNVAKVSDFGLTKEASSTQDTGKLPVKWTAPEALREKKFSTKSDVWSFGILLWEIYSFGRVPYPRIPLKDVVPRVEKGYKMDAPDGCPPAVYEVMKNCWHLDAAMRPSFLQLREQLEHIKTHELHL
Assay [20] deals with Tyrosine-protein kinase receptor UFO (Homo sapiens) (UniProt P30530). The following applies: at 0.1 µM.
Sequence of Tyrosine-protein kinase receptor UFO (Homo sapiens) (P30530 whole entry): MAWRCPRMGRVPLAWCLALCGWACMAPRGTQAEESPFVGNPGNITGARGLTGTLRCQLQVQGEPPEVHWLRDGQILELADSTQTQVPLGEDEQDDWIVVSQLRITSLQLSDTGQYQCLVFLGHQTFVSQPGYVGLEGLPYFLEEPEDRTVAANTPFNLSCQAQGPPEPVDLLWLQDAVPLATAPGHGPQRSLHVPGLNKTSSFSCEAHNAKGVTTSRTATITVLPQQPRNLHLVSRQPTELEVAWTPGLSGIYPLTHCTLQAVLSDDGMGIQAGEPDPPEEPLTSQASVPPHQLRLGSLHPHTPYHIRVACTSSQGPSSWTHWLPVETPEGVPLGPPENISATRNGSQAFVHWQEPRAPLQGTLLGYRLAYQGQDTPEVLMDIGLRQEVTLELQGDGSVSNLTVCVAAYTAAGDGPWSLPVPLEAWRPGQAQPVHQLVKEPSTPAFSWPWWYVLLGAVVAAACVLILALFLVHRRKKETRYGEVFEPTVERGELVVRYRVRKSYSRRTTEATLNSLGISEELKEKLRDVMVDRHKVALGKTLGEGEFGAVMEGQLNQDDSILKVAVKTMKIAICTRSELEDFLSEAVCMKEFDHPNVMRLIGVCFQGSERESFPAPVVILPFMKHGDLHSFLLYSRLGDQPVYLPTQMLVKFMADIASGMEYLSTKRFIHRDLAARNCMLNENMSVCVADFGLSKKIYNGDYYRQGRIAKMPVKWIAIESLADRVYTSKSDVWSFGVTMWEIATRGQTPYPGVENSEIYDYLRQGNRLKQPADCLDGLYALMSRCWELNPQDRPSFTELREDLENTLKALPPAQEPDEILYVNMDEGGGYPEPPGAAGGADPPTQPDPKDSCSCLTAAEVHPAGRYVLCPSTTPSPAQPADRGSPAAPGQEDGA

Sequence of Protein-tyrosine kinase 6 (Homo sapiens) (Q13882 whole entry, looked up): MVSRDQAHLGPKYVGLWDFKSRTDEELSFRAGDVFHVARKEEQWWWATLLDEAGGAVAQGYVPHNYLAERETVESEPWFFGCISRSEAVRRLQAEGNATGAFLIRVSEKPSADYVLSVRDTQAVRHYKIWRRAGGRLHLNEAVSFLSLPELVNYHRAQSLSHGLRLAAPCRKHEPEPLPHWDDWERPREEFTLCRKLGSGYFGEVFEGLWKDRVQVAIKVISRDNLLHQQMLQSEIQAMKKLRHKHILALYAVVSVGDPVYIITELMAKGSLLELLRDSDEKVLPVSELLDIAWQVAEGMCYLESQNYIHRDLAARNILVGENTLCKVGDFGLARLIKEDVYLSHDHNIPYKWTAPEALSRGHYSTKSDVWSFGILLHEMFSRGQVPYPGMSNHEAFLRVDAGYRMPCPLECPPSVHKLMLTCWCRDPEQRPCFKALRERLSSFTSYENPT
Sequence of ALK tyrosine kinase receptor (Homo sapiens) (Q9UM73 19-1620 limits assumed): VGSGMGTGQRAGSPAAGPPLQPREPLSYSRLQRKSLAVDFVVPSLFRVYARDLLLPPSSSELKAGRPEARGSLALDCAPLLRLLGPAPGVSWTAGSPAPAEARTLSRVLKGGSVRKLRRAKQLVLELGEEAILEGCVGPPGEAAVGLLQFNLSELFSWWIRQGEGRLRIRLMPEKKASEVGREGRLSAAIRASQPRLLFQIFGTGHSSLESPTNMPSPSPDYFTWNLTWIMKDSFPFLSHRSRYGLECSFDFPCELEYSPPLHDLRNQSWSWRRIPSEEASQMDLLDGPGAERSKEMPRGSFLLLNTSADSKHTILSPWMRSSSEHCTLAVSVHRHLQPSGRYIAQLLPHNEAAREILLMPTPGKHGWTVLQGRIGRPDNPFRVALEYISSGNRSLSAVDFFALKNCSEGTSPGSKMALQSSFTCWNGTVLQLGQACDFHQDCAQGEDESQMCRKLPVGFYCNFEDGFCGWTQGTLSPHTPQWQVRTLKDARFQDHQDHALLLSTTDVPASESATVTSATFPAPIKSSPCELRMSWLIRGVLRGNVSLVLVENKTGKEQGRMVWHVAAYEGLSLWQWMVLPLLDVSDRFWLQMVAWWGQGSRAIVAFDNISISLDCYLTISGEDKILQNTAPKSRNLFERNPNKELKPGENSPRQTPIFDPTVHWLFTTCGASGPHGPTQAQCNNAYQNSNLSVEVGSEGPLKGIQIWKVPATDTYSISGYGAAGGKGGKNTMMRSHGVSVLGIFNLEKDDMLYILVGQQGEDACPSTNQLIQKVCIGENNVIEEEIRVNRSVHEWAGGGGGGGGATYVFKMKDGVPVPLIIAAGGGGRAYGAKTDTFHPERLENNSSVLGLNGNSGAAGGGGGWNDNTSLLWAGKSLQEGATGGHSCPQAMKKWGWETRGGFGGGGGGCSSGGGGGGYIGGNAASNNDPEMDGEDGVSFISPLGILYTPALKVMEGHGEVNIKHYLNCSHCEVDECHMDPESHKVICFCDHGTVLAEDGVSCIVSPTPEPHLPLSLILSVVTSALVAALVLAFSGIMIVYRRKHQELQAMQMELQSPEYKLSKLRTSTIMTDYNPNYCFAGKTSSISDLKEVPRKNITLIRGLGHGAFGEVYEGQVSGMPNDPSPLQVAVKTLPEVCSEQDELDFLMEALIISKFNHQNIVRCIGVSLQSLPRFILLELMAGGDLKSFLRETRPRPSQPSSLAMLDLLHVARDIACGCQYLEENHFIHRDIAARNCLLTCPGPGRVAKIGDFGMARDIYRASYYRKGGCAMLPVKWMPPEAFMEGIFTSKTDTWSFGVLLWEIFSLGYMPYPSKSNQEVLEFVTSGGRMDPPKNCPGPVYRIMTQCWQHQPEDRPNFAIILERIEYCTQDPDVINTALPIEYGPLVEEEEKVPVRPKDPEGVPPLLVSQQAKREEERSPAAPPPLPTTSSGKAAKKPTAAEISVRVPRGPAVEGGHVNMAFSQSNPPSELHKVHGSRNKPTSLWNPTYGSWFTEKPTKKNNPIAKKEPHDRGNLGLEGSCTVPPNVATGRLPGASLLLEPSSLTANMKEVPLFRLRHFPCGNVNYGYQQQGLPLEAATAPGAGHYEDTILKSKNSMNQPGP

Consider `NS(=O)(=O)c1ccc(Nc2cc(-c3cccc(O)c3)n[nH]2)cc1`, for which the inhibition in assay [1] was found to be 7.24%; in [2], 6.94%; in assay [3], 11.8%; in assay [4], 5.23%; in assay [5] it was 11.4%; in [6] it was 3.58%. Also, the inhibition in assay [7] is 7.98%; in assay [8], 5.93%; in assay [9] it was 6.81%; in assay [10], -5.6%; in [11], 3.31%; in assay [12], 6.67%. Moreover, the inhibition in assay [13] was -0.08%; in [14], 4.72%; in [15], 4.78%; in assay [16] it was 6.34%; in [17] it was -0.39%; in assay [18], 0.41%. Besides, the inhibition in assay [19] came out at 4.63%.

For the compound `OCc1ccc(-c2nc(-c3ccccn3)c(-c3ccc4c(c3)OCO4)[nH]2)cc1`, the inhibition in assay [1] was 0.39%; in assay [2], 4.74%; in assay [3], 4.83%; in assay [4], 8.07%; in assay [5], 12.3%; in assay [6], 3.63%. The inhibition in assay [7] was 8.19%; in assay [8] it was 5.94%; in assay [20], -6.62%; in [10] it was -3.37%; in assay [11] it was 3.13%; in assay [12] it was 5.92%. For the same compound, the inhibition in assay [13] was -2.19%; in assay [14], 4.67%; in assay [15], 4.49%; in assay [16], 5.07%; in assay [17], 3.02%; in assay [18], 3.51%. The inhibition in assay [19] worked out at 3.92%.

`COc1cc2ncn(-c3cc(OCc4ccccc4S(C)(=O)=O)c(C#N)s3)c2cc1OC`: the inhibition in assay [1] was found to be 32.6%; in assay [2] it was 13.8%; in [3], 48.8%; in [4], 9.66%; in assay [5], 49%; in [6], 4.25%. Further, the inhibition in [7] amounted to 9.85%; in [8] it was 4.77%; in [9], 18%; in assay [10], 43.5%; in [11] it was 16.6%; in [12] it was 72.3%. Further, the inhibition in assay [13] was found to be 1.45%; in [14] it was 33.1%; in [15], 4.42%; in assay [16], 9.89%; in assay [17], 1.87%; in assay [18], 11.8%. Moreover, the inhibition in assay [19] worked out at 7.28%.

In the case of `CCS(=O)(=O)c1ccc(OC)c(Nc2nccc(N(C)c3ccc4c(C)n[nH]c4c3)n2)c1`, the inhibition in [1] was determined as 15%; in assay [2], 66.4%; in [3] it was 92.3%; in [4], 58%; in assay [5], 78.5%; in assay [6], 4.29%. The inhibition in [7] was 12.4%; in assay [8], 42%; in [9], 73.9%; in assay [20] it was -6.66%; in assay [10] it was -3.9%; in assay [11], 15.4%. Besides, the inhibition is 67.5% in assay [12]; 3.66% in [13]; 23.2% in assay [14]; 18.8% in assay [15]; 79.3% in [16]; 2.21% in [17]. Besides, the inhibition in assay [18] amounted to 27.1%; in [19], 1.43%.

For the compound `O=C(Nc1ccc(Oc2ccc3[nH]c(NC(=O)c4ccco4)nc3c2)cc1)Nc1cc(C(F)(F)F)ccc1F`, the inhibition in [1] is 94.4%; in assay [2] it was 38%; in assay [3], 84%; in assay [4] it was 27.9%; in [5], 72.2%; in assay [6], -1.81%. Besides, the inhibition in assay [7] was 7.58%; in [8], 35.6%; in assay [9], 66.4%; in assay [20] it was 16.1%; in [10], 60.5%; in assay [11] it was -3.12%. Also, the inhibition is 1.7% in assay [12]; -2.09% in assay [13]; 1.74% in assay [14]; 1.76% in [15]; 3.78% in assay [16]; -3.7% in assay [17]. Further, the inhibition in [18] is -3.03%; in [19] it was 2.94%.

For the compound `Nc1nccc(C#Cc2cncnc2Nc2ccc(OCc3cccc(F)c3)c(Cl)c2)n1`, the inhibition was determined as 2.7% in assay [1]; 3.75% in assay [2]; 2.69% in assay [3]; 4.16% in [4]; 9.58% in [5]; 3.59% in [6]. For the same compound, the inhibition was 6.28% in assay [7]; 3.79% in assay [8]; 3.33% in [9]; -7.36% in assay [20]; 1.72% in assay [10]; 3.54% in [11]. For the same compound, the inhibition in assay [12] is 5.98%; in assay [13], 1.74%; in assay [14], 8.65%; in assay [15] it was 4.52%; in assay [16], 3.74%; in assay [17] it was 0.96%. For the same compound, the inhibition came out at 7.04% in [18] and 10.2% in assay [19].

Regarding `CN(C)CCCn1c(-c2nonc2N)nc2cnccc21`, the inhibition in [1] is 1.3%; in [2] it was 2.05%; in assay [3], 4.68%; in [4], 2.69%; in assay [5], 4.71%; in assay [6] it was 2.82%. The inhibition was 4.63% in assay [7]; 3.56% in assay [8]; -5.79% in assay [9]; -7.29% in [20]; -8.31% in [10]; 1.44% in assay [11]. Besides, the inhibition in assay [12] stood at 3.44%; in [13], 3.45%; in [14] it was 3.08%; in assay [15], 0.2%; in assay [16], 3.36%; in assay [17], 0.72%. Moreover, the figures for the inhibition in assay [18] and in assay [19] were 0.12% and 1.79%, respectively.

The values above are taken from ChEMBL document CHEMBL1961873, “Compounds: GSK PKIS; Assays: Nanosyn kinase panel” (2012).
